Here are results for 16 molecules from PubChem BioAssay (NCATS).

Where “and” joins values, the source holds several entries; their conditions need not be identical. Equal values may be shown once. Inconclusive results are not listed. Calls of active or inactive are those of the source. Unless noted, calls come from the whole dose curve; as a rule, active = well fitted curve in the direction sought with a large enough effect; inconclusive = small, poorly fitted or top-dose-only effect, or another doubt; inactive = no such curve, though single readings can be large; an effect the other way counts as inactive or inconclusive.

Assay [1] addresses Glucocorticoid receptor (Homo sapiens) (UniProt P04150). As to the kind of experiment: qHTS assay for small molecule agonists of glucocorticoid receptor signaling (AID 588532; active = well fitted curve in the direction sought with a large enough effect in the signal ratio, with a control signal flat; the % refers to the signal ratio;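 note: 100% = dexamethasone at 0.1 µM and 0% = DMSO only wells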). The conditions noted are these: HeLa MMTV-bla, beta-lactamase ratio, agonist, 18 h; stronger effect = higher value; percent of dexamethasone control, DMSO zero. The essentials:
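Stimulation of a glucocorticoid response element-driven beta-lactamase gene was measured in HeLa cells. Responses were scaled between DMSO basal and 0.1 uM dexamethasone, then fitted for half-maximal stimulation.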
In general terms: Quantitative high-throughput screening tests each substance at several concentrations.

For assay [2] the target is unchanged. As to the kind of experiment: qHTS assay for small molecule antagonists of glucocorticoid receptor signaling (AID 588533; active = well fitted inhibition curve with a large enough effect in the signal ratio, with a control signal flat, not every such curve was filed as active; the % refers to the signal ratio;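 note: cells stimulated with 2 nM dexamethasone as agonist; % is set by controls: 0 for no effect and ±100 for the full control effect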). The note with it: HeLa MMTV-bla, GRE beta-lactamase ratio, antagonist mode, 18 h; series mostly up to 76.8 µM. Put shortly:
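Antagonist-mode qHTS: compound titrations added to GRE-bla HeLa cells, then dexamethasone 2 nM final; 18 h, 37 C. CCF4 FRET fluorescence normalized to dexamethasone and DMSO; IC50 from Hill fit.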

A short description of assay [3]: qHTS assay for small molecule antagonists of peroxisome proliferator-activated receptor delta signaling (AID 588535; active = well fitted inhibition curve with a large enough effect in the signal ratio, with a control signal flat, not every such curve was filed as active; the % refers to the signal ratio;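 for max response: cells co-treated with a PPAR-delta agonist as stimulator during compound exposure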). The note with it: HEK293T PPARd-UAS-bla, beta-lactamase FRET ratio, 18 h; 460 nm channel. Put shortly:
(§1)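 GeneBLAzer PPAR-delta-UAS-bla HEK293T cells in medium with 2% charcoal/dextran FBS were preincubated 5 hrs at 37 C, then given compounds, incubated 18 hrs at 37 C, and read by CCF4 beta-lactamase fluorescence; IC50 from Hill fits.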

Assay [4] addresses Peroxisome proliferator-activated receptor delta (Homo sapiens) (UniProt Q03181). Described as above. The note with it: HEK293T PPARd-UAS-bla, beta-lactamase FRET ratio, 18 h; series mostly up to 76.7 µM. The essentials:
as §1

For assay [5], the target named is Peroxisome proliferator-activated receptor gamma (Homo sapiens) (UniProt P37231). In words: qHTS assay for small molecule agonists of peroxisome proliferator-activated receptor gamma signaling (AID 588536; active = well fitted curve in the direction sought with a large enough effect in the signal ratio, with a control signal flat, not every such curve was filed as active; the % refers to the signal ratio;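 note: 0% = DMSO basal wells and 100% = rosiglitazone at 2 µM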). The conditions noted are these: HEK293 PPARg-UAS-bla, beta-lactamase ratio, 16 h, percent of rosiglitazone response, DMSO as zero; series mostly up to 76.7 µM. The essentials: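 GeneBLAzer PPAR-gamma-UAS-bla HEK293 cells in 1% charcoal/dextran-treated FBS medium were treated 16 h at 37 C with compounds. Beta-lactamase activity was read by CCF4 ratio (460/530 nm). Response was normalized to 2 uM rosiglitazone (100%) and DMSO, then Hill-fitted for EC50 and efficacy.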

For assay [6] the target is unchanged. In words: qHTS assay for small molecule antagonists of peroxisome proliferator-activated receptor gamma signaling (AID 588537; active = well fitted inhibition curve with a large enough effect in the signal ratio, with a control signal flat, not every such curve was filed as active; the % refers to the signal ratio;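 note: reporter cells co-stimulated with 50 nM rosiglitazone agonist during compound treatment; % of control where 0% means no effect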). The conditions noted are these: HEK293 PPARg-UAS-bla, beta-lactamase ratio, antagonist mode; series mostly up to 76.8 µM. The essentials: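 PPAR-gamma-UAS-bla HEK293 cells (3000/well, 1% charcoal/dextran-stripped FBS) were preincubated 6-6.5 h at 37 C, given titrated compounds, then stimulated with 50 nM rosiglitazone for 16 h. Beta-lactamase activity was read with CCF4 dye; IC50 came from Hill fits.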

Assay [7] in a line: qHTS assay for small molecule agonists of retinoid X receptor alpha signaling (AID 588544). The conditions noted are these: HEK293T RXRa-UAS-bla, beta-lactamase reporter, 18 h; 530 nm emission.
The target in assay [8] is Thyroid hormone receptor beta (Homo sapiens) (UniProt P10828). In words: qHTS assay for small molecule agonists of thyroid hormone receptor beta signaling (AID 588545; calls by dose curve;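 note: 0% = DMSO only and 100% = 10 nM T3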). The conditions noted are these: TR-UAS-bla GripTite HEK 293, beta-lactamase ratio, agonist mode, 18 h, percent of T3 response, DMSO as zero; series mostly up to 76.7 µM. Put shortly: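 Efficacy and EC50 values derive from Hill fits of qHTS titration data, normalized to 10 nM T3 and DMSO-only wells. HEK 293 reporter cells were stimulated for 18 hrs at 37 C, with beta-lactamase activity measured by CCF4 fluorescence.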

Assay [9] is described as follows: qHTS assay for small molecule antagonists of retinoid X receptor alpha signaling (AID 588546).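 Note: cells stimulated with 9-cis-retinoic acid as agonist; % is set by controls: 0 for no effect and ±100 for the full control effect.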 The conditions noted are these: HEK293T RXRa-UAS-bla, beta-lactamase ratio, antagonist mode; measured here: W530 green channel, cytotoxicity proxy. The essentials: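 Beta-lactamase reporter inhibition, read as CCF4 fluorescence ratio (ex 405, em 460/530 nm) after 2 h at RT. HEK293T UAS-bla cells, 2500/well, were stimulated with 9-cis-RA at 500 or 100 nM final alongside test compound for 18 h at 37 C.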

The target in assay [10] is Thyroid hormone receptor beta (Homo sapiens) (UniProt P10828). As to the kind of experiment: qHTS assay for small molecule antagonists of thyroid hormone receptor beta signaling (AID 588547; active = well fitted inhibition curve with a large enough effect in the signal ratio, with a control signal flat, not every such curve was filed as active; the % refers to the signal ratio;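 note: cells stimulated with 0.4 nM T3 agonist during compound exposure; % is set by controls: 0 for no effect and ±100 for the full control effect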). The note with it: TR-UAS-bla HEK293, beta-lactamase ratio, antagonist mode, 18 h. Put shortly: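 TR-UAS-bla GripTite HEK293 cells in 2% charcoal/dextran FBS medium were preincubated 4 h at 37 C, given compound (0.59 nM to 92 uM) plus 0.4 nM T3 (final) for 18 h, then CCF4 for 2 h at RT; Hill fit gave IC50.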

Assay [11] has as its target Voltage-gated inwardly rectifying potassium channel KCNH2 (Homo sapiens) (UniProt Q12809). In words: qHTS Assay for Small Molecule Inhibitors of the Human hERG Channel Activity (AID 588834).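 Note: lower thallium flux fluorescence means stronger hERG block; nearly all actives have a fitted effect of over 50% in size.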 Note: potency is the fitted concentration of half-maximal effect. The conditions noted are these: U2OS BacMam hERG, FluxOR thallium flux fluorescence; series mostly up to 46.1 µM. The essentials: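 Measured: FluxOR fluorescence after thallium stimulation in U2OS cells transduced with hERG by baculovirus. Compounds pre-incubated around 10 min; medium Opti-MEM with 2% FCS. AC50 from Hill equation.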

The target in assay [12] is Luciferin 4-monooxygenase (Photinus pyralis) (UniProt P08659). As to the kind of experiment: Biochemical firefly luciferase enzyme assay for NPC (AID 624030).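 Note: purified P. pyralis luciferase at 10 nM with luciferin and ATP substrate; 0% = DMSO and -100% = full luciferase inhibition by PTC124 control; nearly all actives have a fitted effect of over 70% in size.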 The conditions noted are these: purified P. pyralis luciferase, luminescence, 5 min; series mostly up to 58.6 µM. Put shortly:
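Counter-screen for direct inhibition of the luciferase enzyme by approved-drug library compounds, run at 10 nM enzyme in 50 mM Tris acetate (final). Luminescence was read within 5 min of enzyme-buffer addition and normalized to PTC124 versus DMSO (0%).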

A short description of assay [13]: S16 Schwann cell viability assay (CellTiter-Glo assay) (AID 624031).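 Note: plate controls were DMSO-treated cells for no effect and cell-free wells for full effect; nearly all actives have a fitted effect of over 70% in size.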 The conditions noted are these: S16 rat Schwann cells viability, 24 h; series mostly up to 57.5 µM. The essentials:
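Native S16 rat Schwann cells in DMEM/10% FBS without phenol red were incubated overnight, then exposed to compounds for 24 h at 37 °C/5% CO2. Viability was read as ATP luminescence (CellTiter-Glo), normalized to no-cell wells and DMSO (0%).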
For orientation: ATP-based viability assays read luminescence as a measure of living cells.

In assay [14] the target is Bile acid receptor (Homo sapiens) (UniProt Q96RI1). As to the kind of experiment: qHTS assay for small molecule antagonists of farnesoid X receptor signaling (AID 588526; calls by dose curve; note: % is set by controls: 0 for no effect and ±100 for the full control effect). The conditions noted are these: HEK293T FXR-UAS-bla, beta-lactamase ratio, antagonist mode; series mostly up to 76.7 µM. Put shortly: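 Concentration-response titrations were fitted to the Hill equation for half-maximal inhibition and maximal response, with data normalised to 50 uM chenodeoxycholic acid and DMSO control wells. Cells: FXR-UAS-bla HEK293T, dialyzed FBS.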

Assay [15] concerns the target Vitamin D3 receptor (Homo sapiens) (UniProt P11473). In words: qHTS assay for small molecule agonists of vitamin D receptor signaling (AID 588543; calls by dose curve;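 note: 0% = DMSO basal and 100% = reference agonist control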). The conditions noted are these: HEK293T VDR-UAS-bla, beta-lactamase ratio, 16 h; series mostly up to 76.8 µM. The essentials:
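qHTS in agonist mode: compound titrations stimulate a VDR-driven β-lactamase reporter in HEK293T cells over 16 h at 37 °C. Response normalized to 50 nM 1α,25-dihydroxyvitamin D3 = 100%, DMSO = 0%; Hill fitting gives EC50 and maximal response.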

Sequence of Voltage-gated inwardly rectifying potassium channel KCNH2 (Homo sapiens) (Q12809 whole entry, looked up): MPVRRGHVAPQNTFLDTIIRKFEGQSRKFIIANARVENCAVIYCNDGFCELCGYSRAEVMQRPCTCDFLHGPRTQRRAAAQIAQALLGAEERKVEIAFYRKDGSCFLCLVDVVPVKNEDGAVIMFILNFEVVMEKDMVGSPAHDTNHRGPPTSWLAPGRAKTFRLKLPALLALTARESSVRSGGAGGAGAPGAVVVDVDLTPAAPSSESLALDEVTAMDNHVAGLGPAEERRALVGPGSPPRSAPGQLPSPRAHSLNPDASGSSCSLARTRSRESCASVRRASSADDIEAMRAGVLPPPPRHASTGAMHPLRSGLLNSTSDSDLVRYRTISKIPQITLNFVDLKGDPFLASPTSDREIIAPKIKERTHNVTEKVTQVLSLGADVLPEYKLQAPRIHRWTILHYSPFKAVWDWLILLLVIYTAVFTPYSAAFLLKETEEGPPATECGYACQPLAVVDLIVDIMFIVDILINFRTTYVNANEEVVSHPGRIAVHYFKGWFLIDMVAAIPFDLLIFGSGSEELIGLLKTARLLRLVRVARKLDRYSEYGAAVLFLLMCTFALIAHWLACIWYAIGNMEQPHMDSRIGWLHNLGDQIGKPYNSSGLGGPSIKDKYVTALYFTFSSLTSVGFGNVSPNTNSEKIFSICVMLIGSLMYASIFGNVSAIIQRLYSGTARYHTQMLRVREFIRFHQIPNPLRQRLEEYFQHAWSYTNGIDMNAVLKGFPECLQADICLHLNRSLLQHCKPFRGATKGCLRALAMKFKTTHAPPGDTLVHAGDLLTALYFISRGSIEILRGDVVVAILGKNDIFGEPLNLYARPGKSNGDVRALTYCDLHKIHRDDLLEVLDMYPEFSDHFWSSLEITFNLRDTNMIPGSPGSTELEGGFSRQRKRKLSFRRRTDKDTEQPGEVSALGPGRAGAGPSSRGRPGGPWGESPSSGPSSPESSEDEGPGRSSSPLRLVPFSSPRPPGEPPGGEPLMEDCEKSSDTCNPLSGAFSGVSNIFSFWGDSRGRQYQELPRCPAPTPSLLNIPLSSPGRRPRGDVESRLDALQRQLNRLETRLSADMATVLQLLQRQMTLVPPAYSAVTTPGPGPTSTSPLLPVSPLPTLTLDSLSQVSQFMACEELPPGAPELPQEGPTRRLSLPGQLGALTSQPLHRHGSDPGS
Sequence of Peroxisome proliferator-activated receptor gamma (Homo sapiens) (P37231 whole entry, looked up): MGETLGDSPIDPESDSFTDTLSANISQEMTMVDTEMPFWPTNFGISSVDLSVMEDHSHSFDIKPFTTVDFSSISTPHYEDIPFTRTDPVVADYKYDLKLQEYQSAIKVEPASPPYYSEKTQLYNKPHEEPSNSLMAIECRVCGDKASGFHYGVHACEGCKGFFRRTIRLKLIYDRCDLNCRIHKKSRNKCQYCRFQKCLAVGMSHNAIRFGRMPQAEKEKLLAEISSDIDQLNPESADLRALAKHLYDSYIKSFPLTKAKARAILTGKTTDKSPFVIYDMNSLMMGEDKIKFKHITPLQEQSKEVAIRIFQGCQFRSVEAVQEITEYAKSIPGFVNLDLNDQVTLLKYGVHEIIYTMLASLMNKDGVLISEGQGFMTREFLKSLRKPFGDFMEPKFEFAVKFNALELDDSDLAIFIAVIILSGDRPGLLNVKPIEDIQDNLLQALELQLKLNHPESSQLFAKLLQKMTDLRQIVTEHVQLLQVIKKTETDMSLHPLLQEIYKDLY
Sequence of Luciferin 4-monooxygenase (Photinus pyralis) (P08659 whole entry, looked up): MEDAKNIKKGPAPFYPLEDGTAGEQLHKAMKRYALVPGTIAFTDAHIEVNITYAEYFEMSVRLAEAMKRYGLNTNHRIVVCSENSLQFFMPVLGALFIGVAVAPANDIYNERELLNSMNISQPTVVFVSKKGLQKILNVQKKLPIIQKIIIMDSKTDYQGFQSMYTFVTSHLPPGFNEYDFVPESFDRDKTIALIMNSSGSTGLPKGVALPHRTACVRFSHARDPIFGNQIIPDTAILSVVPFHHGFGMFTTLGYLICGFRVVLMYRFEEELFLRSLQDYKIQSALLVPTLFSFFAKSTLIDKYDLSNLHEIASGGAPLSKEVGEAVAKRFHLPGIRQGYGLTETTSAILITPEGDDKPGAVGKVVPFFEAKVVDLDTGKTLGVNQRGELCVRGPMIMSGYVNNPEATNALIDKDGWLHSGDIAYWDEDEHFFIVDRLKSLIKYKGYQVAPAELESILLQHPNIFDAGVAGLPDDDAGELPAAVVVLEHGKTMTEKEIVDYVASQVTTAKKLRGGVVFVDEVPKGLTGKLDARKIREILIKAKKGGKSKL
Sequence of Thyroid hormone receptor beta (Homo sapiens) (P10828 whole entry, looked up): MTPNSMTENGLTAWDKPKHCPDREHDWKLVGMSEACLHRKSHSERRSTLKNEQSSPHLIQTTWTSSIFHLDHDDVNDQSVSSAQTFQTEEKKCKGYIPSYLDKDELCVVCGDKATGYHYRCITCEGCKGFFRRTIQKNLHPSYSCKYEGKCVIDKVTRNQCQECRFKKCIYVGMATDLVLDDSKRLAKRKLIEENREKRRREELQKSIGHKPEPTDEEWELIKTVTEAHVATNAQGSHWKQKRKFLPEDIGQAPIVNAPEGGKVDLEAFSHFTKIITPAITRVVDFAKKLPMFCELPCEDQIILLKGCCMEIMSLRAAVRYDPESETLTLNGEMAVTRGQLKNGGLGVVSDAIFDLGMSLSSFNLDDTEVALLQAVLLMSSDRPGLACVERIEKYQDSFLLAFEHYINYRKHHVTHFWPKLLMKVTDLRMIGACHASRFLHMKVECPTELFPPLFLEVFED
Sequence of Peroxisome proliferator-activated receptor delta (Homo sapiens) (Q03181 whole entry, looked up): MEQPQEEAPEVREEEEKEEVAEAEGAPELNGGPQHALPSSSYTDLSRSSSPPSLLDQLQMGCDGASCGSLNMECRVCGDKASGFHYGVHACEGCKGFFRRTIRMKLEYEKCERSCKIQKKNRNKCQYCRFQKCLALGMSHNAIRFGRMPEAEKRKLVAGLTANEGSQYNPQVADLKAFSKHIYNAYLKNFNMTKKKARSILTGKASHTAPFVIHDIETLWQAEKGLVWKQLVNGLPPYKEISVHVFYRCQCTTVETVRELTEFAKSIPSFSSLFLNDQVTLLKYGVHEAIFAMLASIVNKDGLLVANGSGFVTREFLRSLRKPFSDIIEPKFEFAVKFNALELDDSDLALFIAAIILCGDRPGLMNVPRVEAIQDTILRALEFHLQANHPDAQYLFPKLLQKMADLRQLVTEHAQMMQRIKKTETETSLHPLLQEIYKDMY
Sequence of Glucocorticoid receptor (Homo sapiens) (P04150 whole entry, looked up): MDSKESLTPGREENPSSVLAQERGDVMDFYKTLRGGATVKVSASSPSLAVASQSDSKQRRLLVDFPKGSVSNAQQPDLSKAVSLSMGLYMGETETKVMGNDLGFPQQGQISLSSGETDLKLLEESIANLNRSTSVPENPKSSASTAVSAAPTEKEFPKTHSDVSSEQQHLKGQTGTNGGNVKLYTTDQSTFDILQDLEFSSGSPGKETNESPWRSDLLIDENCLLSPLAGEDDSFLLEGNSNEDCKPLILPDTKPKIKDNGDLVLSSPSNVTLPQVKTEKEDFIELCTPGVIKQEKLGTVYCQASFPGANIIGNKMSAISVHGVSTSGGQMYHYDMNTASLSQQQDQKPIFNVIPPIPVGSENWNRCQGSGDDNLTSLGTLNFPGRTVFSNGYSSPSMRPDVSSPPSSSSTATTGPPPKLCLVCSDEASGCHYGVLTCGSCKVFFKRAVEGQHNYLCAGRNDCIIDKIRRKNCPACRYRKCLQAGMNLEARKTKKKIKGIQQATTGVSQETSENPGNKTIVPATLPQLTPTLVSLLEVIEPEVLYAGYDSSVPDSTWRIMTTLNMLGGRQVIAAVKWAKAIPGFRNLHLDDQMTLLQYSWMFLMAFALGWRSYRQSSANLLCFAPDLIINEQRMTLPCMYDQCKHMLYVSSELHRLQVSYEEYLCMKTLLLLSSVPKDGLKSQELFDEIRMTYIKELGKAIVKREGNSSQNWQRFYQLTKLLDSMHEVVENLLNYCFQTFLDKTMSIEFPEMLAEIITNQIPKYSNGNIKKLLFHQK
Sequence of Vitamin D3 receptor (Homo sapiens) (P11473 whole entry, looked up): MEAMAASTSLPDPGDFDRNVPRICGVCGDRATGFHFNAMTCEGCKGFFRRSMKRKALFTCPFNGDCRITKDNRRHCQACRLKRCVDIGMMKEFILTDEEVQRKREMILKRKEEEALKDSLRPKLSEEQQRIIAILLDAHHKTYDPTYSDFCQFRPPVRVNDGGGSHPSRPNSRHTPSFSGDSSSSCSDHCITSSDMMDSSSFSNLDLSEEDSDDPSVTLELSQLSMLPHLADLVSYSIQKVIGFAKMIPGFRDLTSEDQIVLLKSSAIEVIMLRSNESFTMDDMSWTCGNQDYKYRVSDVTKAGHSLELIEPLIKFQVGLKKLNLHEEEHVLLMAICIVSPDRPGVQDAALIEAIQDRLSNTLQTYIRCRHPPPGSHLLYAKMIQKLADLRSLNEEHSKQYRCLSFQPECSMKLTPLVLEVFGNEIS
Sequence of Bile acid receptor (Homo sapiens) (Q96RI1 whole entry, looked up): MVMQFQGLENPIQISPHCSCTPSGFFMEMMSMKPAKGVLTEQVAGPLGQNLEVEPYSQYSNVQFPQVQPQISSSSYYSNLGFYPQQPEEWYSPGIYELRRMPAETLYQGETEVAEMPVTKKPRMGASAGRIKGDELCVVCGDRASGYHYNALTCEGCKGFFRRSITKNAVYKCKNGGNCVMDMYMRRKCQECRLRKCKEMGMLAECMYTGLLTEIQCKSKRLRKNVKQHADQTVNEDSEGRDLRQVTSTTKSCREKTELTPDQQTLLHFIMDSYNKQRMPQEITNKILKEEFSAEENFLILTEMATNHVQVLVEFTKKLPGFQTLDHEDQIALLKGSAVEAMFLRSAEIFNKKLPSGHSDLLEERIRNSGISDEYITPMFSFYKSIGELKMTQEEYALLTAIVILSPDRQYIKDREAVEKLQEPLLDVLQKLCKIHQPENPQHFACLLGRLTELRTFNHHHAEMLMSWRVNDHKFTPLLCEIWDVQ

As to `O=C1O[C@H]([C@@H](O)CO)C(O)=C1O`, the activation in assay [1] is 1.61% (inactive) and 16.4% (inactive). For the same molecule, the outcome in assay [2], in [4], in assay [5], in assay [6] and in assay [8] was inactive. Moreover, the max response was -14.8% in assay [3]; -15.9% and -7.94% in assay [7]; -3.01% in assay [9]. In addition, the activity change % (negative = inhibition) in assay [10] was 4.68% (inactive) and -9.73% (inactive). Besides, the Potency result in assay [11], in assay [12] and in assay [13] was “inactive” in each case.
For the molecule `CS(=O)(=O)c1ccc([C@@H](O)[C@@H](CF)NC(=O)C(Cl)Cl)cc1`, the Potency result in assay [11] is “inactive”.
On to `CN(C)CCOC(C)(c1ccccc1)c1ccccn1` (stereo not given), for which the result in assay [14], in assay [4], in [5], in assay [6], in [15] and in assay [8] was inactive. The max response in assay [3] is -48.6%; in assay [7], 19.3%; in [9] it was 3.38%. Also, the activity change % (negative = inhibition) in assay [10] was -6.28% (inactive). Further, in assay [11], the Potency result is “inactive”.
For the molecule `COc1ccc2[nH]c(S(=O)Cc3ncc(C)c(OC)c3C)nc2n1` (stereo not given), the Potency entry in assay [11] was “inactive”.
Still for that read-out and setting: in the case of `C[C@@H]1CC[C@@]2(OC1)O[C@H]1C[C@H]3[C@@H]4CC[C@H]5C[C@@H](O)CC[C@]5(C)[C@H]4CC(=O)[C@]3(C)[C@H]1[C@@H]2C` it was “inactive”; in that of `CN1CCOC(c2ccccc2)c2ccccc2C1` (stereo not given), “inactive”.
Take `CCN(CC)CCCC(C)Nc1c2ccc(Cl)cc2nc2ccc(OC)cc12` (stereo not given): in assay [11], the Potency is 14.1 µM (active) and 11.2 µM (active).
As to `O=C1NS(=O)(=O)c2ccccc21`, the max response in [3] stood at 2.93%. Besides, the outcome in [4] and in assay [5] was inactive. The Potency entry in assay [11], in assay [12] and in assay [13] was “inactive” throughout.
For the molecule `CC(=O)Oc1c(C)c(C)c2c(c1C)CC[C@@](C)(CCC[C@H](C)CCC[C@H](C)CCCC(C)C)O2`, the Potency result in [11] and in [12] was “inactive” in each case.
With `COc1cc(C)c(Cc2cnc(N)nc2N)cc1OC`, the Potency entry in [11] and in assay [12] was “inactive” in each case.
For the molecule `C=Cc1c(C)c2cc3[nH]c(cc4nc(cc5nc(cc1[nH]2)C(C)=C5CCC(=O)O)C(CCC(=O)O)=C4C)c(C)c3C=C`, the Potency result in assay [11], in [12] and in assay [13] was “inactive” each time.
With `O=Cc1ccccc1C=O`, the Potency result in assay [11] and in assay [12] was “inactive” throughout.
`C[C@H]1O[C@H](O[C@H]2[C@H](O)[C@@H](O)[C@@H](O[C@H]3[C@H](O)[C@@H](O)[C@H](O)O[C@@H]3CO)O[C@@H]2CO)[C@H](O)[C@@H](O)[C@@H]1N[C@H]1C=C(CO)[C@@H](O)[C@H](O)[C@H]1O`: the Potency entry in [11] was “inactive”.
On to `COc1ccc2cc1Oc1cc3c(cc1OC)CC[N+](C)(C)[C@H]3Cc1ccc(cc1)Oc1c(OC)c(OC)cc3c1[C@@H](C2)[N+](C)(C)CC3`, for which the Potency result in [11] was “inactive”.
Take `Oc1ccc(C(O)CNCCCCCCNCC(O)c2ccc(O)c(O)c2)cc1O` (stereo not given): the Potency result in assay [11] and in assay [12] was “inactive” each time.
As for `CCOC(CN1CCN(CC(C)C(=O)c2ccccc2)CC1)c1ccccc1` (stereo not given), the Potency in [11] is 12.6 µM (active). In addition, the Potency result in assay [12] is “inactive”.
